Measurements taken from PubChem BioAssay (Tox21).
Results filed as inconclusive are left out. Active and inactive are the calls of the source. Unless noted, calls come from the whole dose curve.

What was measured:
[1] = qHTS assay for small molecules that induce genotoxicity in human embryonic kidney cells expressing luciferase-tagged ATAD5 (AID 651632; active = well fitted curve in the direction sought with a large enough effect in the repeat runs; an effect the other way counts as inactive or inconclusive; note: potency is the fitted concentration of half-maximal effect; nearly all actives have a fitted effect of over 15% in size)
Outline: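 Genotoxicity read-out via ATAD5-luciferase: HEK293T cells, 16 hr compound incubation at 37C, Amplite detection.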

[2] = qHTS assay for small molecule agonists of the p53 signaling pathway - cell viability (AID 651633);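 note: p53RE-bla HCT reporter cells with a stable beta-lactamase p53 reporter; series mostly up to about 83 µM; nearly all actives have a fitted effect of over 30% in size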
Outline: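 p53RE-bla cells, seeded at 4,000 per well and rested 5 h at 37 C/5% CO2, received compounds in DMSO for 16 h at 37 C. CellTiter-Glo was then added, and luminescence was read after 30 min at room temperature to gauge cytotoxicity.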

[3] = qHTS assay for small molecules that induce genotoxicity in human embryonic kidney cells expressing luciferase-tagged ATAD5 - cell viability (AID 651634); note: nearly all actives have a fitted effect of over 25% in size
Outline: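 Live-cell protease activity (CellTiter-Fluor, fluorescence) indicates viability. HEK293T cells with luciferase-tagged ATAD5; 15.5 hr compound treatment at 37C.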

[4] = qHTS assay for small molecule disruptors of the mitochondrial membrane potential - cell viability (AID 720634);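 note: human HepG2 liver cancer cells; series mostly up to about 83 µM; nearly all actives have a fitted effect of over 20% in size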
Outline: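 Human hepatoma HepG2 cells were treated for 1 hr with test chemicals, then given m-MPI dye and CellTiter-Glo. Cell viability reflects luminescence proportional to cellular ATP.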

[5] = qHTS assay to test for compound auto fluorescence at 590 nm (red) in HepG2 cells (AID 720674; active = well fitted curve in the direction sought with a large enough effect in the repeat runs; an effect the other way counts as inactive or inconclusive)
Outline: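 Intrinsic compound fluorescence in the red window (Ex/Em 540/590 nm) is measured in attached HepG2 cells exposed for 1 hr, DMSO vehicle as baseline, benchmarked to Rose Bengal sodium.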

[6] = qHTS assay to test for compound auto fluorescence at 535 nm (green) in HepG2 cells (AID 720675; active = well fitted curve in the direction sought with a large enough effect in the repeat runs; an effect the other way counts as inactive or inconclusive)
[7] = qHTS assay to test for compound auto fluorescence at 460 nm (blue) in HEK293 cells (AID 720678; active = well fitted curve in the direction sought with a large enough effect in the repeat runs; an effect the other way counts as inactive or inconclusive)
Outline: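 Blue read-out at excitation 405 nm and emission 460 nm follows overnight compound exposure of HEK293 cells at 37C in 5% CO2. Activity is given as auto fluorescence equivalency to triamterene.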

[8] = qHTS assay to test for compound auto fluorescence at 590 nm (red) in HEK293 cells (AID 720679; active = well fitted curve in the direction sought with a large enough effect in the repeat runs; an effect the other way counts as inactive or inconclusive)
Outline: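 Red channel, Ex/Em 540/590nm; signal expressed as equivalency to Rose Bengal sodium. HEK293, 2,000 cells/well, 10% dialyzed FBS; 23 nL compound pinned after 4-5 hr attachment; overnight 37C/5% CO2 before reading.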

[9] = qHTS assay to test for compound auto fluorescence at 460 nm (blue) in HEK293 cell free culture (AID 720681; active = well fitted curve in the direction sought with a large enough effect in the repeat runs; an effect the other way counts as inactive or inconclusive)
Outline: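 Test compounds were pinned into cell-free culture medium (DMEM with 10% FBS) and fluorescence was read directly at Ex/Em 405/460 nm. Signals were expressed as fluorescence equivalents of triamterene, with DMSO vehicle as control.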

[10] = qHTS assay to test for compound auto fluorescence at 535 nm (green) in HEK293 cell free culture (AID 720682; active = well fitted curve in the direction sought with a large enough effect in the repeat runs; an effect the other way counts as inactive or inconclusive)
Outline: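 DMEM + 10% FBS, cell-free; cpd or DMSO pinned in; Ex485/Em535 read; output as fluorescein-equivalent signal.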

[11] = qHTS assay to test for compound auto fluorescence at 590 nm (red) in HEK293 cell free culture (AID 720683; active = well fitted curve in the direction sought with a large enough effect in the repeat runs; an effect the other way counts as inactive or inconclusive)
Outline: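 Tox21 10K library compounds were pinned into cell-free DMEM with 10% FBS and fluorescence was read at excitation 540 nm. Activity is expressed as Rose Bengal sodium equivalency.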

[12] = qHTS assay to test for compound auto fluorescence at 590 nm (red) in HepG2 cell free culture (AID 720684; active = well fitted curve in the direction sought with a large enough effect in the repeat runs; an effect the other way counts as inactive or inconclusive)
Outline: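 Measured in medium alone (MEM containing 10% FBS) following pintool addition of compound; emission at 590 nm with 540 nm excitation, referenced to Rose Bengal sodium.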

[13] = qHTS assay to test for compound auto fluorescence at 460 nm (blue) in HepG2 cell free culture (AID 720685; active = well fitted curve in the direction sought with a large enough effect in the repeat runs; an effect the other way counts as inactive or inconclusive)
Outline: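 Compound (23 nL) or DMSO pinned into cell-free MEM with 10% FBS; blue fluorescence read at 405/460 nm excitation/emission, expressed as auto-fluorescence equivalency to triamterene.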

[14] = qHTS assay to test for compound auto fluorescence at 535 nm (green) in HepG2 cell free culture (AID 720686; active = well fitted curve in the direction sought with a large enough effect in the repeat runs; an effect the other way counts as inactive or inconclusive)
[15] = qHTS assay to test for compound auto fluorescence at 460 nm (blue) in HepG2 cells (AID 720687; active = well fitted curve in the direction sought with a large enough effect in the repeat runs; an effect the other way counts as inactive or inconclusive)
Outline: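 Cells (2,000/well in MEM with 10% FBS) attached overnight at 37 C, then were exposed to compound or DMSO for 1 hr at 37 C, 5% CO2. Fluorescence read at Ex/Em 405/460 nm, expressed as triamterene-equivalent signal.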

[16] = target: Glucocorticoid receptor (Homo sapiens) (UniProt P04150); experiment: qHTS assay to identify small molecule agonists of the glucocorticoid receptor (GR) signaling pathway (AID 720691; active = well fitted activation curve with a large enough effect in the signal ratio in the repeat runs, not every such curve was filed as active; the % refers to the signal ratio)
Glucocorticoid receptor (Homo sapiens), sequence (P04150 whole entry, looked up): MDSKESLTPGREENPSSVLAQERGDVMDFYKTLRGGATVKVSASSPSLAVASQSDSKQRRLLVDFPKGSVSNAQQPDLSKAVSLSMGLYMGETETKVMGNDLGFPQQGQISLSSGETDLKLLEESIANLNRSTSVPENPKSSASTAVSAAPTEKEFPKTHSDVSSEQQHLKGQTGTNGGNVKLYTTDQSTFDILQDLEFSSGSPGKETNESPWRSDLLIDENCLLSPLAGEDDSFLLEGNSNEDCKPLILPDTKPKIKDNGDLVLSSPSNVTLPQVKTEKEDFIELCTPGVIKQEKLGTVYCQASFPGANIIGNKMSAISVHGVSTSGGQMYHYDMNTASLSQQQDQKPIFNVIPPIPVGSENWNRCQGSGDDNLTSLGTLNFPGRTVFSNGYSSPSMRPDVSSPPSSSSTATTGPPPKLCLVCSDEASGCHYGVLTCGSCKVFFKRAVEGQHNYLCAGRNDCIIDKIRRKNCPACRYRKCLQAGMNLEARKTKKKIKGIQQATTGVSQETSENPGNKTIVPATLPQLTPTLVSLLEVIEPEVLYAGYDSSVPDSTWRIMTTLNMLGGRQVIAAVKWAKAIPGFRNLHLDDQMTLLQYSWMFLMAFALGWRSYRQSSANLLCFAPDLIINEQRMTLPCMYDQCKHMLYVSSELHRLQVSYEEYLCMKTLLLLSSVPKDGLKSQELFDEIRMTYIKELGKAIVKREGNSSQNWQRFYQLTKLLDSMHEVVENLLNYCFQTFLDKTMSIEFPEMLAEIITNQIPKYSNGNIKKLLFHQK
Outline: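 Beta-lactamase reporter activity, read as fluorescence intensity, was measured in GR-bla HeLa cells exposed to compounds for 18 h at 37 C and then loaded with LiveBLAzer B/G FRET substrate for 2 h at room temperature.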

[17] = target: Glucocorticoid receptor (Homo sapiens) (UniProt P04150); experiment: qHTS assay to identify small molecule antagonists of the glucocorticoid receptor (GR) signaling pathway (AID 720692; active = well fitted inhibition curve with a large enough effect in the signal ratio in the repeat runs, not every such curve was filed as active; the % refers to the signal ratio; note: potency is the fitted concentration of half-maximal effect)
Outline: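 Fluorescence from cleaved LiveBLAzer B/G FRET substrate reports GRE-driven beta-lactamase in HeLa cells; compounds are tested against 5 nM dexamethasone (final) over 18 h at 37 C, substrate incubation 2 h at room temperature.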

[18] = qHTS assay to identify small molecule antagonists of the glucocorticoid receptor (GR) signaling pathway - cell viability counter screen (AID 720693; active = well fitted curve in the direction sought with a large enough effect in the repeat runs; an effect the other way counts as inactive or inconclusive; note: nearly all actives have a fitted effect of over 55% in size)
[19] = qHTS assay for identifying genotoxic compounds that show differential cytotoxicity against isogenic chicken DT40 cell lines with known DNA damage response pathways - Rev3 mutant cell line (AID 743014; active = well fitted curve in the direction sought with a large enough effect in the repeat runs; an effect the other way counts as inactive or inconclusive; note: nearly all actives have a fitted effect of over 55% in size)
[20] = qHTS assay for identifying genotoxic compounds that show differential cytotoxicity against isogenic chicken DT40 cell lines with known DNA damage response pathways - Rad54/Ku70 mutant cell line (AID 743015; active = well fitted curve in the direction sought with a large enough effect in the repeat runs; an effect the other way counts as inactive or inconclusive; note: potency is the fitted concentration of half-maximal effect; nearly all actives have a fitted effect of over 60% in size)
[21] = qHTS assay to identify small molecule antagonists of the androgen receptor (AR) signaling pathway - cell viability counter screen (AID 743033; active = well fitted curve in the direction sought with a large enough effect in the repeat runs; an effect the other way counts as inactive or inconclusive; note: nearly all actives have a fitted effect of over 45% in size)
[22] = target: Androgen receptor (Homo sapiens) (UniProt P10275); experiment: qHTS assay to identify small molecule antagonists of the androgen receptor (AR) signaling pathway (AID 743035; active = well fitted inhibition curve with a large enough effect in the signal ratio in the repeat runs, not every such curve was filed as active; the % refers to the signal ratio; note: potency is the fitted concentration of half-maximal effect)
Androgen receptor (Homo sapiens), sequence (P10275 whole entry, looked up): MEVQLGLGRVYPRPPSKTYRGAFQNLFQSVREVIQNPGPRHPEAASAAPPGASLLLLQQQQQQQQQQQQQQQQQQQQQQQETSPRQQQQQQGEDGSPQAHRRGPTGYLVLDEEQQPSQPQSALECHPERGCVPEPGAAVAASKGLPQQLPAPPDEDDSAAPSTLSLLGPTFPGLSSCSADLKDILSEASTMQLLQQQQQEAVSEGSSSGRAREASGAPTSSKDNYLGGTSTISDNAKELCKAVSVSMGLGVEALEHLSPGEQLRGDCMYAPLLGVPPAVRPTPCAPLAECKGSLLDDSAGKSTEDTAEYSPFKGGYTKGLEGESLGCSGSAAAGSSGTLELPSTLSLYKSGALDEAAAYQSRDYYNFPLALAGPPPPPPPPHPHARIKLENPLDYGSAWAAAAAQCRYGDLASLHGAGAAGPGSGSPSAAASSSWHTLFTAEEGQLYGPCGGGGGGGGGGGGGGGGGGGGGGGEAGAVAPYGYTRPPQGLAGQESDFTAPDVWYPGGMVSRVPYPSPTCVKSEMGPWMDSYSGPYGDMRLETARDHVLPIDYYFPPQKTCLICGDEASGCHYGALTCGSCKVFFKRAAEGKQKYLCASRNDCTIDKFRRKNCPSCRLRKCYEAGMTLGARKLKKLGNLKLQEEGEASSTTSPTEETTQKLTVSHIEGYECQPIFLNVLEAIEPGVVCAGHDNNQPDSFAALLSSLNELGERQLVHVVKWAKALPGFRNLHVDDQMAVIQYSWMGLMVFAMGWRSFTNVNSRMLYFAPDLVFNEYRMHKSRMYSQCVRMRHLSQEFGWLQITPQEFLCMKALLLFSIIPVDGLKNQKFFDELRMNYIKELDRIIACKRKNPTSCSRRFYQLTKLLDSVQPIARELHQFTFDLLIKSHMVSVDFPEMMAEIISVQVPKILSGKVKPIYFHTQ
Outline: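 Cell line: GeneBLAzer AR-UAS-bla GripTite (HEK293). Stimulus: R1881 added after compound. Exposure: 16 h, 37C, 5% CO2. Readout: LiveBLAzer B/G FRET fluorescence after 2 h at room temperature.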

[23] = target: Androgen receptor (Homo sapiens) (UniProt P10275); experiment: qHTS assay to identify small molecule agonists of the androgen receptor (AR) signaling pathway (AID 743036; active = well fitted activation curve with a large enough effect in the signal ratio in the repeat runs, with a control signal flat, not every such curve was filed as active; the % refers to the signal ratio)
Outline: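 Screening used 2,000 AR-bla HEK293 cells per well, treated 16 h at 37C with test compounds in DMSO alongside positive and DMSO-only controls; beta-lactamase activity was then read by LiveBLAzer B/G FRET fluorescence after 2 h at room temperature.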

[24] = target: Androgen receptor (Homo sapiens) (UniProt P10275); experiment: qHTS assay to identify small molecule agonists of the androgen receptor (AR) signaling pathway using the MDA cell line (AID 743040; active = well fitted curve in the direction sought with a large enough effect in the repeat runs; an effect the other way counts as inactive or inconclusive; note: nearly all actives have a fitted effect of over 20% in size)
Outline: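 Luminescence from ONE-Glo, read after 30 min at room temperature, reflects MMTV-driven luciferase in MDA-kb2 cells (AR- and GR-responsive). Treatment lasted 16 h at 37C, 0% CO2.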

[25] = qHTS assay to identify small molecule antagonists of the androgen receptor (AR) signaling pathway using the MDA cell line - cell viability counter screen (AID 743041; active = well fitted curve in the direction sought with a large enough effect in the repeat runs; an effect the other way counts as inactive or inconclusive; note: nearly all actives have a fitted effect of over 45% in size)
Outline: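 Viability counter screen run alongside the AR antagonist reporter: cells seeded 5 h before compound, R1881 added, 16 h incubation at 37C without CO2, fluorescent CellTiter-Fluor signal quantified.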

[26] = target: Androgen receptor (Homo sapiens) (UniProt P10275); experiment: qHTS assay to identify small molecule antagonists of the androgen receptor (AR) signaling pathway using the MDA cell line (AID 743042; active = well fitted curve in the direction sought with a large enough effect in the repeat runs; an effect the other way counts as inactive or inconclusive; note: nearly all actives have a fitted effect of over 55% in size)
Outline: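 MDA-kb2 cells (human breast carcinoma, stably carrying an MMTV-luciferase reporter responsive to AR and GR) were plated at 3,000 cells/well and preincubated 5 hr at 37C, then given compound plus R1881 agonist for 16 h. ONE-Glo luminescence was read.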

[27] = qHTS assay to identify small molecule antagonists of the thyroid receptor (TR) signaling pathway - cell viability counter screen (AID 743064; active = well fitted curve in the direction sought with a large enough effect in the repeat runs; an effect the other way counts as inactive or inconclusive; note: potency is the fitted concentration of half-maximal effect; nearly all actives have a fitted effect of over 50% in size)
Outline: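 Viability of T3-stimulated (1 nM final) GH3.TRE-Luc cells is measured by CellTiter-Fluor fluorescence after 23.5 h compound exposure at 37 °C plus 30 min reagent incubation.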

[28] = qHTS assay to identify small molecule antagonists of the thyroid receptor (TR) signaling pathway (AID 743065; active = well fitted curve in the direction sought with a large enough effect in the repeat runs; an effect the other way counts as inactive or inconclusive; note: potency is the fitted concentration of half-maximal effect; nearly all actives have a fitted effect of over 55% in size)
Outline: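 GH3.TRE-Luc rat pituitary cells carrying two TR response elements driving luciferase were plated for 4 h, given compound plus 1 nM T3 (final), and incubated 23.5 h at 37 C. ONE-Glo luminescence measured reporter inhibition; CellTiter-Fluor fluorescence tracked cytotoxicity.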

[29] = tested on: thyroid hormone receptor (rat, GH3 cells); experiment: qHTS assay to identify small molecule agonists of the thyroid receptor (TR) signaling pathway (AID 743066)
[30] = qHTS assay to identify small molecule antagonists of the estrogen receptor alpha (ER-alpha) signaling pathway - cell viability counter screen (AID 743074);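 note: HEK293 cells carrying ER-alpha-UAS-bla reporter stimulated with 17beta-estradiol; nearly all actives have a fitted effect of over 45% in size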
[31] = target: Estrogen receptor (Homo sapiens) (UniProt P03372); experiment: qHTS assay to identify small molecule agonists of the estrogen receptor alpha (ER-alpha) signaling pathway (AID 743075);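 note: HEK293 GripTite cells with ER-alpha and UAS-driven beta-lactamase reporter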
Estrogen receptor (Homo sapiens), sequence (P03372 whole entry, looked up): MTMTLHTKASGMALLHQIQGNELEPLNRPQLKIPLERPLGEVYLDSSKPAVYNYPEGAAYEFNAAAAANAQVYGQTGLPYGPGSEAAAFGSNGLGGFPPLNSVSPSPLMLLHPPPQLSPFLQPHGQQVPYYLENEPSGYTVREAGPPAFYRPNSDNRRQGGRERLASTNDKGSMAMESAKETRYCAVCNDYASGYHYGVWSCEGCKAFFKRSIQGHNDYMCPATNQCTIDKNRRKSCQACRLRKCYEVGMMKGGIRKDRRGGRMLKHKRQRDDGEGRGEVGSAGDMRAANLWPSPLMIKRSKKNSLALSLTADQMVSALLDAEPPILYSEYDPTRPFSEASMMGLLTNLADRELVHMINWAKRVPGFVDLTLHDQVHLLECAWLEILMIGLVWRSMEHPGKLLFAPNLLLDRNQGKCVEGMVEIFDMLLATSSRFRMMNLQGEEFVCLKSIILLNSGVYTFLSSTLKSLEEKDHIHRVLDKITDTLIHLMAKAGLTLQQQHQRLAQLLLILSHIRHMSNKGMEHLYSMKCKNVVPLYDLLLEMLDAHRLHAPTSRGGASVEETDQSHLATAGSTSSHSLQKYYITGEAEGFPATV

[32] = qHTS assay to identify small molecule antagonists of the estrogen receptor alpha (ER-alpha) signaling pathway using the BG1 cell line (AID 743080);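 note: BG1 cells stimulated with 17beta-estradiol alongside compound; potency is the fitted concentration of half-maximal effect; nearly all actives have a fitted effect of over 25% in size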
Outline: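 Luminescence from a 4×ERE-luciferase reporter in BG1-Luc-4E2 cells served as read-out. Cells, pre-cultured 5 days in stripped-serum phenol-red-free medium, were exposed to compound with 17beta-estradiol co-stimulation for 21.5 h at 37 C.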

[33] = target: Aromatase (Homo sapiens) (UniProt P11511); experiment: qHTS assay to identify aromatase inhibitors (AID 743083; active = well fitted curve in the direction sought with a large enough effect in the repeat runs; an effect the other way counts as inactive or inconclusive)
Aromatase (Homo sapiens), sequence (P11511 whole entry, looked up): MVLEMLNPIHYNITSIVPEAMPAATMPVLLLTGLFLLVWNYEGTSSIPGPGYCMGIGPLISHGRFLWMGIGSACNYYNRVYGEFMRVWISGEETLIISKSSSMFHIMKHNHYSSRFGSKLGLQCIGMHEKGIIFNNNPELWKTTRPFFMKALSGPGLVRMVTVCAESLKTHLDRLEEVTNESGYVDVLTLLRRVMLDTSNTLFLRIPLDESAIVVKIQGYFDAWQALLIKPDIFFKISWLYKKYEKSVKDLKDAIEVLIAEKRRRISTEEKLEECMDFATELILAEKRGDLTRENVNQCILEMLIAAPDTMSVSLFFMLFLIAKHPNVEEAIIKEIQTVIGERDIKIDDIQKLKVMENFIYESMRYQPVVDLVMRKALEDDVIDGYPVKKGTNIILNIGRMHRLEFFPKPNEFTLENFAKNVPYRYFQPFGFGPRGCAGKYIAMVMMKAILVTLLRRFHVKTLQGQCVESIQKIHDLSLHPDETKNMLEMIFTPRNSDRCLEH

[34] = qHTS assay to identify aromatase inhibitors - cell viability counter screen (AID 743084; active = well fitted curve in the direction sought with a large enough effect in the repeat runs; an effect the other way counts as inactive or inconclusive)
[35] = target: Aryl hydrocarbon receptor (Homo sapiens) (UniProt P35869); experiment: qHTS assay to identify small molecule that activate the aryl hydrocarbon receptor (AhR) signaling pathway (AID 743085; active = well fitted curve in the direction sought with a large enough effect in the repeat runs; an effect the other way counts as inactive or inconclusive;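 note: HG2L7.5c1 human HepG2 liver cells with stably integrated DRE-driven firefly reporter; series mostly up to about 70 µM; nearly all actives have a fitted effect of over 15% in size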)
Aryl hydrocarbon receptor (Homo sapiens), sequence (P35869 whole entry, looked up): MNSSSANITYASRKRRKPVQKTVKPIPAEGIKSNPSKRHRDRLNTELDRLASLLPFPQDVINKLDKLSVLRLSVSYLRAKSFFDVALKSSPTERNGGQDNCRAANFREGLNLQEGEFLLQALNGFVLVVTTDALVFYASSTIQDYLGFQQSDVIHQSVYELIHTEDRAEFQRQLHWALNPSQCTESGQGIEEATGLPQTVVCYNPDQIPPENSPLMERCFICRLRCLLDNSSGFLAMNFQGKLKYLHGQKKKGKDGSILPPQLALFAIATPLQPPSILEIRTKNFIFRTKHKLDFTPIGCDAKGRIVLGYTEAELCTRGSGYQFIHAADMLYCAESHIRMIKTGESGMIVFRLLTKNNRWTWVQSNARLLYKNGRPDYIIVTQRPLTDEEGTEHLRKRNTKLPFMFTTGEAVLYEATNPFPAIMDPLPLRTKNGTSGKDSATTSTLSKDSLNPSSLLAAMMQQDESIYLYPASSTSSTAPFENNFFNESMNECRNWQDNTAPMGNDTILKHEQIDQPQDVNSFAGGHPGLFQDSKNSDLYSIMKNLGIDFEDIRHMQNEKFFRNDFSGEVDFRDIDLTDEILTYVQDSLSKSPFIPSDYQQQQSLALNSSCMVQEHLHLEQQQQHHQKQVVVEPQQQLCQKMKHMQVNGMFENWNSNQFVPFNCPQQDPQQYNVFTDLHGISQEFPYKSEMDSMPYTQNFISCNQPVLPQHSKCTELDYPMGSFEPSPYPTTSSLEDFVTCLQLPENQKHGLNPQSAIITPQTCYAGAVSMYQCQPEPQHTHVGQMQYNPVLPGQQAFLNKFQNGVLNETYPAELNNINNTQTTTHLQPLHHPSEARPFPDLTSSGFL
Outline: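 A multiplexed format paired cell viability (CellTiter-Fluor fluorescence) with AhR-dependent luciferase output (ONE-Glo luminescence) in the same wells of HepG2 DRE-luc cells after 24 h compound exposure at 37C.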

[36] = qHTS assay to identify small molecule that activate the aryl hydrocarbon receptor (AhR) signaling pathway - cell viability counter screen (AID 743086; active = well fitted curve in the direction sought with a large enough effect in the repeat runs; an effect the other way counts as inactive or inconclusive;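 note: HepG2 liver cells carrying the AhR DRE luciferase reporter; series mostly up to about 70 µM; nearly all actives have a fitted effect of over 45% in size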)
Outline: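 HepG2-AhR-luc (HG2L7.5c1) cells, 4000/well, were preincubated 5 h at 37C, exposed to compound in qHTS format for 24 hr at 37C, then given CellTiter-Fluor for 30 min; viability was read as fluorescence in the reporter wells.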

[37] = target: Peroxisome proliferator-activated receptor gamma (Homo sapiens) (UniProt P37231); experiment: qHTS assay to identify small molecule agonists of the peroxisome proliferator-activated receptor gamma (PPARg) signaling pathway (AID 743094; active = well fitted activation curve with a large enough effect in the signal ratio in the repeat runs, not every such curve was filed as active; the % refers to the signal ratio)
Peroxisome proliferator-activated receptor gamma (Homo sapiens), sequence (P37231 whole entry, looked up): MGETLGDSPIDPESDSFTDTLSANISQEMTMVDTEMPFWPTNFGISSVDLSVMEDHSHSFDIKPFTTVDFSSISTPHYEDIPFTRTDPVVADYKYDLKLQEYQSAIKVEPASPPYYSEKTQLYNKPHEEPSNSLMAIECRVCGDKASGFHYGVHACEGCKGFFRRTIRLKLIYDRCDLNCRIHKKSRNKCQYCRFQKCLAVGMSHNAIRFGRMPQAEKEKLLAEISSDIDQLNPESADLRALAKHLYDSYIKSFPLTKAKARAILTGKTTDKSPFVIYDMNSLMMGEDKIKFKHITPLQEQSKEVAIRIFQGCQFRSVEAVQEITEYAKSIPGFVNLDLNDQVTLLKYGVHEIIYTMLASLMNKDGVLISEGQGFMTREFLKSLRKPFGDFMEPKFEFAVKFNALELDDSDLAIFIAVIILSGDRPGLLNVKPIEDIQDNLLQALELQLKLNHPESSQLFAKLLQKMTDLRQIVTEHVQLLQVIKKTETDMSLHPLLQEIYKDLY
Outline: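 Stably transfected HEK293H cells (GeneBLAzer PPARg UAS-bla) were incubated with test substances for 17 h at 37C after a 5 h pre-incubation; beta-lactamase activity was then detected by FRET substrate fluorescence.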

[38] = target: Acetylcholinesterase (Homo sapiens) (UniProt P22303); experiment: Acetylcholinesterase (AChE) small molecule antagonists: enzyme-based qHTS assay (AID 1347397); settings: Potency: AChE enzyme activity inhibition; outcome: AChE enzyme activity inhibition; note: nearly all actives have a fitted effect of over 55% in size
Acetylcholinesterase (Homo sapiens), sequence (P22303 whole entry, looked up): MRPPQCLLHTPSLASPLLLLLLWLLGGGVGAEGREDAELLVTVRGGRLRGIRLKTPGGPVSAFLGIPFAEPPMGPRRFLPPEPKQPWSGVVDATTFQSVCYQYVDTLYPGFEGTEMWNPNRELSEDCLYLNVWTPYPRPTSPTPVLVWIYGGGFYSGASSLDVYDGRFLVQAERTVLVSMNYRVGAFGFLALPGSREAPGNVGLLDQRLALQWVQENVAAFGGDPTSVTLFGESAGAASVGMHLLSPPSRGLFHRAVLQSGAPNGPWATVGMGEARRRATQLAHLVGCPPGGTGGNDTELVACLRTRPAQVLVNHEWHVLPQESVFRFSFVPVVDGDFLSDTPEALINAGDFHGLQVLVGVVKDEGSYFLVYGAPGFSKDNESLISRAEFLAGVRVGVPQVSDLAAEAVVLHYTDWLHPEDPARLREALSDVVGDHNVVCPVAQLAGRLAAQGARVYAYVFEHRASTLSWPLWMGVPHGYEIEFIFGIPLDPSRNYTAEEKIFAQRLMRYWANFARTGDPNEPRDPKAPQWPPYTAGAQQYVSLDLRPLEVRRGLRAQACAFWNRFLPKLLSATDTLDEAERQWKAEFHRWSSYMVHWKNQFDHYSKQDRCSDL
Outline: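 Human recombinant acetylcholinesterase; substrate acetylthiocholine; thiocholine quantified with DTNB (colorimetric). Compound preincubation 30 min RT; reaction 10 min RT.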

[39] = target: Acetylcholinesterase (Homo sapiens) (UniProt P22303); experiment: Acetylcholinesterase (AChE) small molecule antagonists: fluorescence cell-based qHTS assay (AID 1347398); settings: Potency: AChE activity; outcome: AChE activity; note: nearly all actives have a fitted effect of over 50% in size
Outline: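 Thiocholine generated from acetylthiocholine by SH-SY5Y cell AChE is detected with Thiolite Green (Ex/Em 490/520 nm) after 40 min at room temperature, following 30 min compound pretreatment at 37 C.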

[40] = target: Acetylcholinesterase (Homo sapiens) (UniProt P22303); experiment: Acetylcholinesterase (AChE) small molecule antagonists: enzyme-based qHTS assay with human liver microsomes (AID 1347399); settings: Potency: qHTS inhibition; outcome: qHTS inhibition; note: nearly all actives have a fitted effect of over 60% in size
Outline: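 Recombinant human AChE (50 mU/mL in the enzyme mix) and human liver microsomes (0.25 mg/mL final) were preincubated with compound and NADPH (0.25 mg/mL final) for 30 min at 37 C. Acetylthiocholine/DTNB was then added; thiocholine was read colorimetrically after 10 min at room temperature.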

Measured: Potency

Cc1nnc2n1-c1sc(Br)cc1C(c1ccccc1Cl)=NC2
active: [1] 23.7 µM | [17] 10.7 µM | [20] 26.6 µM | [22] 8.49 µM | [27] 21.1 µM | [28] 26.6 µM | [32] 11.9 µM
not listed: [38] | [39] | [40]
inactive: all other assays above

N=C(N)N
inactive: [38] | [39] | [40]

C1CCC2OC2C1 (centres undefined)
inactive: [38] | [39] | [40]

C/C=C/C(=O)N(CC)c1ccccc1C
inactive: [38] | [39] | [40]

CC1=CCC2CC1C2(C)C (centres undefined)
inactive: [38] | [39] | [40]

NC(=O)Cc1cccc(C(=O)c2ccccc2)c1N
inactive: [38] | [39] | [40]

CCOC(=O)C1=NN(c2ccccc2)C(=O)C1
inactive: [38] | [39] | [40]

O=C1C(N(CO)C(=O)NCO)N(CO)C(=O)N1CO (centres undefined)
inactive: [38] | [39] | [40]

C[CH2][Ge]([Cl])([CH2]C)[CH2]C
inactive: [38] | [39] | [40]

Nc1ccc([N+](=O)[O-])c(N)c1
inactive: [38] | [39] | [40]

CC(O)C(=O)O (centres undefined)
inactive: [38] | [39] | [40]

Cc1nnc(C(=O)NC(C)(C)c2nc(C(=O)NCc3ccc(F)cc3)c(O)c(=O)n2C)o1
inactive: [38] | [40]
